Bioassay records from PubChem.
The list is not random: actives were taken first. Their share in the collection is about 1.6%.
KCNQ2 pot: potentiators of rat KCNQ2 potassium channel | Potassium voltage-gated channel subfamily KQT member 2 (Rattus norvegicus), O88943 | CHO-K1 KCNQ2, FluxOR thallium flux fluorescence; active compounds read high | B-score at 10 µM | actives 0.54% (n = 310,000);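 active means fluorescence ratio B-score at least 3 SD of library B-scores, with initial fluorescence B-score within 3 of them, cut at about 5.3 in these data; same plate scores as AID 2156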;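 further: B-score of peak minus minimum over baseline fluorescence ratio after K+ and Tl+ stimulus; positive B-score means potentiation of KCNQ2 with more thallium influx and brighter signal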
Target sequence (O88943 whole entry, looked up): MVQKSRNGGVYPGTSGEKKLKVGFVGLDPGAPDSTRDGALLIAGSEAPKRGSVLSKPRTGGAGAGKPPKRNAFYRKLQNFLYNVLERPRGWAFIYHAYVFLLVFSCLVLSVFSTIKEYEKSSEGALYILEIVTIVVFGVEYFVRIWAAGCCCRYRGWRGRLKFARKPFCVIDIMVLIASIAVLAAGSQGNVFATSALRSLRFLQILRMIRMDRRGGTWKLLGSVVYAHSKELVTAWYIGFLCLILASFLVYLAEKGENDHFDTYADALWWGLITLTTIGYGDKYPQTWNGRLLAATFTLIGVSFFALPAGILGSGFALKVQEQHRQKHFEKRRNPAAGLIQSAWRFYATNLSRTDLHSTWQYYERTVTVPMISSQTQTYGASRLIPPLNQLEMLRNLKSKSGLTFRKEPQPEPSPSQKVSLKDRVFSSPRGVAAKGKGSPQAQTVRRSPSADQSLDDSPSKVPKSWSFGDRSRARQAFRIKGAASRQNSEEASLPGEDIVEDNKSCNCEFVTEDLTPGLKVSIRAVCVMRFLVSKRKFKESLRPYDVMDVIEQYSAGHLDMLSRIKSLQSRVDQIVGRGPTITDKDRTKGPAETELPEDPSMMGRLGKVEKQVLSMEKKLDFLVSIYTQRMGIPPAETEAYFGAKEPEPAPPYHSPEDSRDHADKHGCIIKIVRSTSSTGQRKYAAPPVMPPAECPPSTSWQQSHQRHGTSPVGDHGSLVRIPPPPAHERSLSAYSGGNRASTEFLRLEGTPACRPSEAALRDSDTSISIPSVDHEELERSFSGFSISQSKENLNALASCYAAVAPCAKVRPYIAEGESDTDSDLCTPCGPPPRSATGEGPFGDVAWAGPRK
KCNQ2 block: rat KCNQ2 potassium channel inhibitors, primary screen, cell-based, CHO-K1, FluxOR thallium flux, B-score; actives 1.1% (n = 310,000); 20 min; active compounds read low; Potassium voltage-gated channel subfamily KQT member 2 (Rattus norvegicus), O88943; B-score at 10 µM;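 active means fluorescence ratio B-score at most minus 3 library SDs, with starting brightness B-score within 2 library SDs, cut at about -5.5 in these data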
Numbers without * were called inactive; i = inactive; x = not tested or not shown.

SMILES	KCNQ2 pot	KCNQ2 block
COc1ccc(OC)c(-c2csc(N(C)C(=O)Cc3ccccc3)n2)c1	x	i
CC(Sc1nnc(Nc2ccccc2)s1)C(=O)NC1CCCc2ccccc21 (configuration not stated)	x	i
CCN(CC)C(=O)CSc1nc(O)cc(=O)n1-c1ccccc1OC	x	i
O=S(=O)(NCCSCc1c(Cl)cccc1Cl)c1ccc2c(c1)OCCO2	-6.8	-6.8*
Oc1ccc(Br)cc1C=Nc1ccc(Cl)cc1	2.2	i
COc1ccc2sc(NC(=O)c3ccco3)nc2c1	0.45	i
CCOC(=O)c1c(N)sc(C(O)(C(F)(F)F)C(F)(F)F)c1-c1ccccc1	-7.2	-7.2*
CCOc1ccc(CCn2c(-c3ccco3)nc3ccccc3c2=O)cc1OCC	-6.9	-6.9*
CC(C)Sc1nc(N2CCOCC2)c2c(c1C#N)CC(C)(C)SC2	-6.2	-6.2*
CCCNC(=O)CN(c1ccc(F)cc1)S(=O)(=O)c1ccc2c(c1)OCCO2	x	i
CC(C)C(c1nnnn1C1CCCC1)N(C)C1CCCCC1 (configuration not stated)	1	i
CCOC(=O)C1CCN(C(=O)c2cc(S(=O)(=O)N3CCCCCC3)ccc2OC)CC1	0.26	i
COc1ccc(N(CC(=O)N2c3ccccc3CC2C)S(=O)(=O)c2c(C)noc2C)cc1 (configuration not stated)	x	i
Cc1cc(Cl)ccc1NC(=O)CSc1nnc(Cc2cccs2)n1Cc1ccco1	-6.3	-6.3*
N#Cc1ccc(CSc2nnc(-c3ccncc3)n2CCc2ccccc2)cc1	x	i
CC(C)C(=O)NC(=S)N(Cc1ccccc1)Cc1ccccc1	x	i
C/C=C/C(=O)Nc1cccc(C2=NOC3(C2)C[C@H](C(N)=O)N(C(=O)/C=C/C)C3)c1 (some centres not stated)	1.6	i
COCCNC(=O)CN(C(=O)CCC(=O)Nc1nccs1)c1ccc2c(c1)OCO2	x	i
Cc1ccccc1COC[C@H](CC(C)C)N1CCN(C(=O)c2cccc(C(F)(F)F)c2)CCC1=O	-6.9	-6.9*
CCCCNc1c(-c2ccc(SC(C)CC)cc2)nc2ccccn12 (configuration not stated)	-7.1	-7.1*
COc1cccc(Cn2cnc3c(NS(=O)(=O)c4cccc(Cl)c4Cl)c(C)c(C)cc32)c1	x	i
COC(=O)c1sc(NC(=S)NC(=O)c2ccc(F)cc2)nc1C	2.3	i
CC(NC(=O)[C@H](Cc1c[nH]c2ccccc12)NC(=O)[C@@H]1Cc2ccccc2CN1)c1ccccc1 (some centres not stated)	-5.9	-5.9*
CCN(CC)CCNC(=O)c1c(C)n(-c2ccccc2)c2cc(Br)c(OC)cc12	-5.8	-5.8*
CC(C)Cc1nc(N2CCN(C(=O)c3ccco3)CC2)c(C#N)c2c1CCC2	x	i
SMILES	KCNQ2 pot	KCNQ2 block
COc1ccc(OC)c(C2CC(c3c(-c4ccccc4)c4cc(Cl)ccc4[nH]c3=O)=NN2S(C)(=O)=O)c1 (configuration not stated)	-7	-7*
COc1ccc(OCC(=O)Nc2c(C(=O)N(CCN(C)C)Cc3ccco3)oc3ccccc23)cc1	x	i
O=C(/C=C/c1ccc(OCc2ccccc2)c(OCc2ccccc2)c1)c1cccnc1	x	i
CCC(C)NC(=O)COC(=O)c1oc2ccccc2c1CSc1ccc(Cl)cc1 (configuration not stated)	-6.1	-6.1*
C=CCNC(=O)Cc1c(OC)ccc2cc(Br)ccc12	x	i
CN=C(Nc1cccnc1)c1cccc(C(F)(F)F)c1	x	i
COc1ccccc1OCC(=O)N/N=C/c1cccc2cccnc12	0.03	i
O=C(NC(=S)Nc1cccc2c(O)cccc12)c1ccco1	0.76	i
COC(=O)Cn1c2ccc(OC)cc2c2nc3ccccc3nc21	-5.7	-5.7*
O=C(CSc1nc2ccccc2s1)NC1CCCc2ccccc21 (configuration not stated)	x	i
Cc1cccc(OCCCn2c(=O)sc3ccccc32)c1	x	i
CCOc1cc(/C=C2/NC(=O)N(Cc3ccccc3F)C2=O)ccc1O	0.53	i
CCC(C(=O)OCC(=O)Nc1ccc(C)c(S(=O)(=O)N2CCOCC2)c1)c1ccccc1 (configuration not stated)	x	i
Oc1ccc(Br)cc1-c1ccn[nH]1	12*	i
CC(Sc1nc2sc3c(c2c(=O)n1-c1ccccc1)CCCC3)C(=O)O (configuration not stated)	1.2	i
COc1ccc(/C=N/NC(=O)c2cc3c(ccc4ccccc43)o2)c(OC)c1	-6.3	-6.3*
CC(C)n1c2ccccc2c2cc([N+](=O)[O-])ccc21	0.71	i
COc1ccc(C(=O)Nc2ccccc2N2CCOCC2)cc1Br	-6.3	-6.3*
COc1ccc(C)cc1Nc1n[n+](-c2ccccc2)c(-c2ccc(OC)c(OC)c2OC)s1	x	i
CC[n+]1c(/C=C/c2ccc(OC(C)=O)c(OC)c2)ccc2ccccc21	x	i
